Source: PubChem BioAssay (Tox21)
Records with an inconclusive call do not appear. Where a call stands in place of a potency, no number is given. Calls of active or inactive are those of the source. Unless noted, calls follow the shape of the dose curve; as a rule, active = well fitted curve in the direction sought with a large enough effect in the repeat runs; inconclusive = weak or mixed curves; inactive = no such curve, though single readings can be large; an effect the other way counts as inactive or inconclusive.

How the values were obtained:
[1] = qHTS assay to identify small molecule that activate the aryl hydrocarbon receptor (AhR) signaling pathway - cell viability counter screen (AID 743086);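 also: HepG2 liver cells carrying the AhR DRE luciferase reporter; series mostly up to about 70 µM; nearly all actives have a fitted effect of over 45% in size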
How it was run: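 HepG2-AhR-luc (HG2L7.5c1) cells, 4000/well, treated 24 h at 37 C with compound; viability measured as CellTiter-Fluor fluorescence after 30 min in the same wells as the luciferase read.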

[2] = target: Peroxisome proliferator-activated receptor gamma (Homo sapiens) (UniProt P37231); test: qHTS assay to identify small molecule agonists of the peroxisome proliferator-activated receptor gamma (PPARg) signaling pathway (AID 743094; active = well fitted activation curve with a large enough effect in the signal ratio in the repeat runs, not every such curve was filed as active; the % refers to the signal ratio)
Chain of Peroxisome proliferator-activated receptor gamma (Homo sapiens) (P37231 whole entry, looked up): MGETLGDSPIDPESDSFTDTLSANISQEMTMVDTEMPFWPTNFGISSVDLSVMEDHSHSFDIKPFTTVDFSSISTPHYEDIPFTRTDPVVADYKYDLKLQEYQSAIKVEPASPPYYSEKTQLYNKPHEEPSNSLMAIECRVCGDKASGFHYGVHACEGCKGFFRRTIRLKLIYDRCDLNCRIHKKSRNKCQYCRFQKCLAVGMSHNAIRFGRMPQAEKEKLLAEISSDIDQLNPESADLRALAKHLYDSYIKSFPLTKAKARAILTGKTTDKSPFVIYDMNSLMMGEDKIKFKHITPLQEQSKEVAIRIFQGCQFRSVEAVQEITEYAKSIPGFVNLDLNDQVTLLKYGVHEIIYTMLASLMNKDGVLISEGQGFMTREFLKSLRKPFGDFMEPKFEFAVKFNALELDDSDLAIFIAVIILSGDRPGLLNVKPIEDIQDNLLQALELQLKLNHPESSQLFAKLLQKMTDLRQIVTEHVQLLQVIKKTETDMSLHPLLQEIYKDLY
How it was run: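 Reporter activation was scored by fluorescence of cleaved LiveBLAzer B/G substrate (1 h, room temperature) in PPARg-bla HEK293H cells previously treated 17 h at 37C with DMSO-dissolved compounds.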

[3] = target: Peroxisome proliferator-activated receptor gamma (Homo sapiens) (UniProt P37231); test: qHTS assay to identify small molecule antagonists of the peroxisome proliferator-activated receptor gamma (PPARg) signaling pathway (AID 743191; calls by dose curve; also: series mostly up to about 63 µM; nearly all actives have a fitted effect of over 30% in size)
How it was run: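 GeneBLAzer PPARg UAS-bla HEK293H cells, 5 h post-plating, exposed to compounds 17 h at 37C. LiveBLAzer B/G FRET substrate added for 1 h at room temperature; beta-lactamase reporter read by fluorescence intensity.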

[4] = qHTS assay to identify small molecule antagonists of the peroxisome proliferator-activated receptor gamma (PPARg) signaling pathway - cell viability counter screen (AID 743194); also: nearly all actives have a fitted effect of over 55% in size
How it was run: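 Cytotoxicity counter screen in PPARg-bla HEK293H cells, same wells as reporter assay. Compounds plus 50 nM rosiglitazone (final) for 17 h at 37 C, then viability read by CellTiter-Glo luminescence.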

[5] = qHTS assay for small molecule agonists of the antioxidant response element (ARE) signaling pathway - cell viability counter screen (AID 743203; calls by dose curve; also: nearly all actives have a fitted effect of over 55% in size)
How it was run: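 Viability counter screen: stably transfected ARE-bla HepG2 line, 16 hrs compound exposure at 37C/5% CO2, ATP-based CellTiter-Glo luminescence measured in the reporter wells.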

[6] = qHTS assay for small molecule activators of the heat shock response signaling pathway (AID 743210; active = well fitted activation curve with a large enough effect in the signal ratio in the repeat runs, with a control signal flat, not every such curve was filed as active; the % refers to the signal ratio;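 also: HeLa cells with beta-lactamase reporter driven by heat shock elements; series mostly up to about 63 µM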)
How it was run: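 Following overnight attachment, HSE-bla HeLa cells received test compounds for 5 h at 37 C; beta-lactamase activity was then detected via FRET substrate fluorescence.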

[7] = qHTS assay to identify small molecule agonists of the peroxisome proliferator-activated receptor delta (PPARd) signaling pathway - cell viability counter screen (AID 743211); also: nearly all actives have a fitted effect of over 55% in size
How it was run: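 PPARd-bla HEK293H cells (UAS-beta-lactamase reporter) were treated with compounds for 17 h at 37 C. Viability was then read in the same wells by CellTiter-Glo luminescence after 30 min at room temperature.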

[8] = target: Peroxisome proliferator-activated receptor delta (Homo sapiens) (UniProt Q03181); test: qHTS assay to identify small molecule agonists of the peroxisome proliferator-activated receptor delta (PPARd) signaling pathway (AID 743212; calls by dose curve)
Chain of Peroxisome proliferator-activated receptor delta (Homo sapiens) (Q03181 whole entry, looked up): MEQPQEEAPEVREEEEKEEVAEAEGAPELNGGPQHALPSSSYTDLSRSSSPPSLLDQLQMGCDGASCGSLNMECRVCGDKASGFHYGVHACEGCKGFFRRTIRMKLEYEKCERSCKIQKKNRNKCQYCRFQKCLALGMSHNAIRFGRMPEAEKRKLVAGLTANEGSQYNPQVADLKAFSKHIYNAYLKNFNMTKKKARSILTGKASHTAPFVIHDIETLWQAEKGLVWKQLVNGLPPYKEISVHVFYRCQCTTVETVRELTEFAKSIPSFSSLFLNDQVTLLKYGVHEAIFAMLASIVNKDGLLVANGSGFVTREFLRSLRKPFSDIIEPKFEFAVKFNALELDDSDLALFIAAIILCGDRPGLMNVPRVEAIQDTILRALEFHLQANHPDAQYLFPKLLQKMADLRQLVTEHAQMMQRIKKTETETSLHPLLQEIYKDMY
How it was run: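 Tox21 library screened in GeneBLAzer PPARd UAS-bla HEK293H cells. After compound treatment at 37 C, a FRET-based beta-lactamase substrate was applied for 2 h and fluorescence recorded.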

[9] = qHTS assay to identify small molecule antagonists of the peroxisome proliferator-activated receptor delta (PPARd) signaling pathway - cell viability counter screen (AID 743213); also: nearly all actives have a fitted effect of over 50% in size
How it was run: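 Same-well viability: cells pre-incubated 5 h, dosed with compound plus 300 nM L165041, kept 17 h at 37 C, FRET substrate 2 h RT, then CellTiter-Glo 30 min RT and luminescence.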

[10] = target: Peroxisome proliferator-activated receptor delta (Homo sapiens) (UniProt Q03181); test: qHTS assay to identify small molecule antagonists of the peroxisome proliferator-activated receptor delta (PPARd) signaling pathway (AID 743215; active = well fitted inhibition curve with a large enough effect in the signal ratio in the repeat runs, not every such curve was filed as active; the % refers to the signal ratio;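 also: cells stimulated with agonist L165041 at 300 nM final during compound exposure; series mostly up to about 62 µM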)
How it was run: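 Plated HEK293H PPARd-bla cells rested 5 h at 37 C and 5% CO2. Compound, then agonist L165041 at 300 nM final, was added; 17 h at 37 C followed. Substrate loading, 2 h room temperature, fluorescence measured.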

[11] = target: Bile acid receptor (Homo sapiens) (UniProt Q96RI1); test: qHTS assay to identify small molecule antagonists of the farnesoid-X-receptor (FXR) signaling pathway (AID 743217; active = well fitted inhibition curve with a large enough effect in the signal ratio in the repeat runs, not every such curve was filed as active; the % refers to the signal ratio)
Chain of Bile acid receptor (Homo sapiens) (Q96RI1 whole entry, looked up): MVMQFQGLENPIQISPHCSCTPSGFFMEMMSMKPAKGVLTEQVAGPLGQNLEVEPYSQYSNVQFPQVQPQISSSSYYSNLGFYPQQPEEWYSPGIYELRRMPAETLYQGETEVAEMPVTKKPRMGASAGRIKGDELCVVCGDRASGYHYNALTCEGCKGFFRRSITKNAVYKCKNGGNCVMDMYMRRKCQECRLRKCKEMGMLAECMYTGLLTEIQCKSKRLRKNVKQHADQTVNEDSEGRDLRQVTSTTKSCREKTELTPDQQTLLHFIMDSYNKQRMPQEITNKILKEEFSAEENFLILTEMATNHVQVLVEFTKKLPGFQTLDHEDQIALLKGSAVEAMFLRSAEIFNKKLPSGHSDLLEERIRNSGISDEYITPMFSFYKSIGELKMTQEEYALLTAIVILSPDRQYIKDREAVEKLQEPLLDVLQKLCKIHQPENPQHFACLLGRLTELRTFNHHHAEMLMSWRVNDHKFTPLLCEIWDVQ
How it was run: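 Screen of the Tox21 10K library in quantitative HTS format using FXR-UAS-bla HEK 293T reporter cells. Agonist chenodeoxycholic acid, 50 uM final, added with compounds; 16 h incubation at 37 °C; beta-lactamase FRET fluorescence measured.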

[12] = qHTS assay to identify small molecule agonists of the farnesoid-X-receptor (FXR) signaling pathway - cell viability counter screen (AID 743218); also: nearly all actives have a fitted effect of over 45% in size
How it was run: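 Viability of FXR-bla HEK 293T cells is measured by ATP-based CellTiter-Glo luminescence following 16 h compound treatment at 37 C and a prior 2 h room-temperature beta-lactamase substrate step.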

[13] = target: Bile acid receptor (Homo sapiens) (UniProt Q96RI1); test: qHTS assay to identify small molecule agonists of the farnesoid-X-receptor (FXR) signaling pathway (AID 743220; active = well fitted activation curve with a large enough effect in the signal ratio in the repeat runs, not every such curve was filed as active; the % refers to the signal ratio)
How it was run: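 FXR-UAS-bla HEK 293T cells carrying a UAS-driven beta-lactamase reporter were plated for 5 h at 37C/5% CO2, then exposed to DMSO-dissolved Tox21 10K compounds for 16 h at 37C. A LiveBLAzer B/G FRET substrate was loaded for 2 h at room temperature before fluorescence reading.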

[14] = qHTS assay to identify small molecule antagonists of the farnesoid-X-receptor (FXR) signaling pathway - cell viability counter screen (AID 743221; active = well fitted cell-killing curve with a large enough effect in the repeat runs, not every such curve was filed as active; also: nearly all actives have a fitted effect of over 50% in size)
How it was run: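 FXR-UAS-bla HEK 293T cells were treated with test compounds plus chenodeoxycholic acid (50 uM final) for 16 h at 37 C. Cell viability in the same wells was then read as CellTiter-Glo luminescence after 30 min at room temperature.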

[15] = target: Vitamin D3 receptor (Homo sapiens) (UniProt P11473); test: qHTS assay to identify small molecule agonists of the vitamin D receptor (VDR) signaling pathway (AID 743222; calls by dose curve)
Chain of Vitamin D3 receptor (Homo sapiens) (P11473 whole entry, looked up): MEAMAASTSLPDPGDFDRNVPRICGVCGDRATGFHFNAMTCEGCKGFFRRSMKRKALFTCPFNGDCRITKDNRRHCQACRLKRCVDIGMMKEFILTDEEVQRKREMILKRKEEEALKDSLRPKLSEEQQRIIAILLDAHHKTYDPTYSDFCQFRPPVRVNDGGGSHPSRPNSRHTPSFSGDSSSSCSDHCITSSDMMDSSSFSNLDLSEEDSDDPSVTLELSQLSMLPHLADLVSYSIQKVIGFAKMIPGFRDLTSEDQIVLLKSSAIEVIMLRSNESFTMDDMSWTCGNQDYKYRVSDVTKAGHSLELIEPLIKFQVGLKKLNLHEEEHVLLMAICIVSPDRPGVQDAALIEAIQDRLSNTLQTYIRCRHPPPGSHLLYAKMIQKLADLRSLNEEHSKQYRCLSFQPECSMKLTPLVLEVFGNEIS
How it was run: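 Fluorescence from cleaved LiveBLAzer B/G FRET substrate served as readout. VDR-bla cells had been treated 16 h at 37C with test compounds in DMSO, following a 4 h settling period, and substrate was loaded for 2 h at RT.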

[16] = target: Vitamin D3 receptor (Homo sapiens) (UniProt P11473); test: qHTS assay to identify small molecule antagonists of the vitamin D receptor (VDR) signaling pathway (AID 743223; active = well fitted inhibition curve with a large enough effect in the signal ratio in the repeat runs, not every such curve was filed as active; the % refers to the signal ratio)
How it was run: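 VDR-bla cells were plated, incubated 4 h at 37C, then given compound and 1alpha,25-dihydroxyvitamin D3 (3 nM final). After 16 h at 37C, LiveBLAzer B/G FRET substrate was added for 2 h at room temperature and fluorescence read.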

[17] = qHTS assay to identify small molecule agonists of the vitamin D receptor (VDR) signaling pathway - cell viability counter screen (AID 743224); also: series mostly up to about 63 µM; nearly all actives have a fitted effect of over 50% in size
How it was run: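 Compounds were pin-transferred onto VDR-bla cells plated 4 h earlier; following 16 h incubation at 37C, cell viability was quantified by CellTiter-Glo luminescence after 30 min at room temperature.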

[18] = qHTS assay for small molecule agonists of the antioxidant response element (ARE) signaling pathway (AID 743202; active = well fitted activation curve with a large enough effect in the signal ratio in the repeat runs, not every such curve was filed as active; the % refers to the signal ratio; also: potency is read from the fitted curve at half-maximal effect)
How it was run: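 HepG2 ARE-bla cells; 16 h treatment at 37 C; FRET-based beta-lactamase fluorescence read after 2 h substrate incubation at room temperature.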

[19] = qHTS assay for small molecule activators of the heat shock response signaling pathway - cell viability counter screen (AID 743209); also: nearly all actives have a fitted effect of over 50% in size
How it was run: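 Viability of HSE-bla HeLa cells is measured with CellTiter-Glo in the wells already used for the reporter read. Compound exposure lasts 5 h at 37 C, and luminescence is read after 30 min at room temperature.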

SMILES: Cc1ccccc1C#N
- outcome [1]: inactive
- outcome [2]: inactive
- outcome [3]: inactive
- outcome [4]: inactive
- outcome [5]: inactive
- outcome [6]: inactive
- outcome [7]: inactive
- outcome [8]: inactive
- outcome [9]: inactive
- outcome [10]: inactive
- outcome [11]: inactive
- outcome [12]: inactive
- outcome [13]: inactive
- outcome [14]: inactive
- outcome [15]: inactive
- outcome [16]: inactive
- outcome [17]: inactive

SMILES: CCCC(=O)CC
- outcome [1]: inactive
- outcome [2]: inactive
- outcome [4]: inactive
- Potency [18]: inactive
- outcome [5]: inactive
- Potency [19]: inactive
- outcome [7]: inactive
- outcome [8]: inactive
- outcome [9]: inactive
- outcome [10]: inactive
- outcome [12]: inactive
- outcome [14]: inactive
- outcome [15]: inactive
- outcome [16]: inactive
- outcome [17]: inactive

SMILES: COC(=O)c1ccc(NC(C)=O)cc1OC
- outcome [4]: inactive
- Potency [18]: inactive
- outcome [5]: inactive
- Potency [19]: inactive
- outcome [6]: inactive
- outcome [7]: inactive
- outcome [8]: inactive
- outcome [9]: inactive
- outcome [10]: inactive
- outcome [11]: inactive
- outcome [12]: inactive
- outcome [13]: inactive
- outcome [14]: inactive
- outcome [17]: inactive

SMILES: CCCCC(O)/C=C(C)/C=C/C=C/C(=O)N1CCCC1=O (stereo unspecified)
- outcome [3]: inactive
- outcome [4]: inactive
- Potency [18]: inactive
- outcome [5]: inactive
- Potency [19]: inactive
- outcome [6]: inactive
- outcome [7]: inactive
- outcome [8]: inactive
- outcome [9]: inactive
- outcome [10]: inactive
- outcome [11]: inactive
- outcome [12]: inactive
- outcome [13]: inactive
- outcome [14]: inactive
- outcome [15]: inactive
- outcome [16]: inactive
- outcome [17]: inactive

SMILES: COc1ccccc1N1CCN(CC(O)COc2cc(OC)c(OC)c(OC)c2)CC1 (stereo unspecified)
- outcome [3]: inactive
- outcome [5]: inactive
- Potency [19]: inactive
- outcome [8]: inactive
- outcome [10]: inactive
- outcome [12]: inactive
- outcome [17]: inactive

SMILES: CC(C)C(=O)Nc1cccc(C2CN3CCSC3=N2)c1 (stereo unspecified)
- outcome [4]: inactive
- outcome [5]: inactive
- Potency [19]: inactive
- outcome [6]: inactive
- outcome [7]: inactive
- outcome [8]: inactive
- outcome [9]: inactive
- outcome [10]: inactive
- outcome [11]: inactive
- outcome [12]: inactive
- outcome [13]: inactive
- outcome [14]: inactive
- outcome [15]: inactive
- outcome [16]: inactive
- outcome [17]: inactive

SMILES: CCC(C)(C)C
- outcome [1]: inactive
- outcome [2]: inactive
- Potency [18]: inactive
- outcome [5]: inactive
- Potency [19]: inactive
- outcome [6]: inactive
- outcome [7]: inactive
- outcome [9]: inactive
- outcome [11]: inactive
- outcome [12]: inactive
- outcome [13]: inactive
- outcome [14]: inactive
- outcome [16]: inactive
- outcome [17]: inactive

SMILES: Clc1ccc2c(c1)Nc1ccccc1S2
- outcome [4]: inactive
- Potency [18]: 29.8 µM (active)
- outcome [5]: inactive
- Potency [19]: inactive
- outcome [8]: inactive
- outcome [9]: inactive
- outcome [10]: inactive
- outcome [12]: inactive
- outcome [14]: inactive
- outcome [16]: inactive
- outcome [17]: inactive

SMILES: CC(C)(C)c1ccc(C(=O)CCCCl)cc1
- Potency [18]: inactive
- outcome [5]: inactive
- Potency [19]: inactive
- outcome [8]: inactive
- outcome [9]: inactive
- outcome [10]: inactive
- outcome [12]: inactive
- outcome [14]: inactive
- outcome [15]: inactive
- outcome [16]: inactive
- outcome [17]: inactive
